Holding throughout (type): functional
Assay [1] has as its target Solute carrier family 2, facilitated glucose transporter member 1 (Homo sapiens) (UniProt P11166). The assay can be described thus: ST_JUDE_LEISH: Cytotoxicity at 2uM final concentration against transgenic Leishmania Mexicana promastigotes LmGLUT1 that are glucose transport deficient and complemented with the human glucose transporter GLUT1. Activity is measured by DNA content using SYBR green in vitro.

The target of assay [2] is Hexose transporter 1 (Plasmodium falciparum) (UniProt O97467). Kind of assay: ST_JUDE_LEISH: Cytotoxicity at 2uM final concentration against transgenic Leishmania Mexicana promastigotes LmPfHT that are glucose transport deficient and complemented with the Plasmodium falciparum hexose transporter. Activity is measured by DNA content using SYBR green in vitro.
Assay [3] has as its target Glucose transporter (Leishmania mexicana) (UniProt O61059). The assay can be described thus: ST_JUDE_LEISH: Cytotoxicity at 2uM final concentration against transgenic Leishmania Mexicana promastigotes LmGT2 that are glucose transport deficient and complemented with the L. Mexicana glucose transporter 2. Activity is measured by DNA content using SYBR green in vitro.

Chain of Solute carrier family 2, facilitated glucose transporter member 1 (Homo sapiens) (P11166 whole entry): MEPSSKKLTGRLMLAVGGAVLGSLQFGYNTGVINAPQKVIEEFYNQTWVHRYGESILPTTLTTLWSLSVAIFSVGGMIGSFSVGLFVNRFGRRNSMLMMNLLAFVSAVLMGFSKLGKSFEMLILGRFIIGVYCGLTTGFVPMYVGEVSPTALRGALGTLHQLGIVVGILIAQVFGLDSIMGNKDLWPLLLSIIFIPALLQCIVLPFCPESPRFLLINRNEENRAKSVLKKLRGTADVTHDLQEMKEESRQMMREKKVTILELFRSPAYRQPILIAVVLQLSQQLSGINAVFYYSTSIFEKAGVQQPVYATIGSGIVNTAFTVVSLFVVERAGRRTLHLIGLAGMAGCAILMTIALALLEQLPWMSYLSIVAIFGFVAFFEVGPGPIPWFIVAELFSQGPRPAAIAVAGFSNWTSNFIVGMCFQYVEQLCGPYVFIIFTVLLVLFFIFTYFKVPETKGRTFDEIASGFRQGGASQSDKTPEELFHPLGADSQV

One may read the inhibition as the change of the read-out against control, counted positive when it falls. As for `COc1ccc(C2CC(c3cccs3)=NN2C(=O)COc2cccc3c2CCCC3O)cc1OC` (centres undefined), the results for the inhibition in assay [1], in assay [2] and in assay [3] were -1.84%, -0.04% and 4.14%, respectively.

`CC(C)(CNCc1ccc(C(F)(F)F)cc1)c1nc(-c2ccc(Cl)c(O)c2)c(-c2ccncc2)[nH]1`: the inhibition is 0.52% in assay [1], -0.09% in assay [2] and 0.02% in assay [3].

Take `O=C(Nc1cccc(C(F)(F)F)c1)NC1CCN(c2ccnc3ccccc23)CC1`: the results for the inhibition in assay [1], in assay [2] and in assay [3] were 5.82%, 5.09% and 2.7%, respectively.

Take `CC(=O)Nc1ccc(NC(=O)c2cc(-c3cc(Cl)ccc3O)n[nH]2)cc1`: the inhibition was -0.41% in assay [1], -0.51% in assay [2] and 2.29% in assay [3].

As for `N#Cc1ccc2c(c1)CCN(CCC1CCC(NC(=O)c3cc4ccc(Br)cc4[nH]3)CC1)C2` (centres undefined), the values for the inhibition in assay [1], in assay [2] and in assay [3] were 1.19%, 0.57% and 1.16%, respectively.

Take `O=c1cc(NCCCNCc2cccc(I)c2)[nH]c2ccccc12`: the inhibition in assay [1] is 0.98%; in assay [2], 0.27%; in assay [3], -0.58%.

In the case of `Cc1cc(Nc2ccc(OCc3ccccc3Cl)cc2)c2cc(Cl)ccc2n1`, the inhibition amounted to 19.8% in assay [1], 16.4% in assay [2] and 7.55% in assay [3].

On to `CCC(C)(C)NC(=O)C(c1cccc(OC)c1)N(C(=O)CNC(=O)c1cccs1)c1ccc2c(c1)OCCO2` (centres undefined), for which the results for the inhibition in assay [1], in assay [2] and in assay [3] were 6.74%, 6.4% and 6.92%, respectively.

For `O=C1CCCN1CCCNCc1ccc(-c2ccc(-c3nc4cc(F)ccc4[nH]3)cc2)cc1`, the inhibition in assay [1] is 11.9%; in assay [2], 13.3%; in assay [3], 12.3%.

For `CC(C)(C)c1nn(-c2ccccc2)c2[nH]c(=O)c(CNC3CCCCC3)cc12`, the inhibition in assay [1] is 1.69%; in assay [2], 1.5%; in assay [3] it was 2.72%.

As to `CC(C)CNCc1cccc(-c2cccc(CNC3CCN(Cc4ccccc4)CC3)c2)c1`, the inhibition in assay [1] came to 1.93%; in assay [2], 2.58%; in assay [3], 1.83%.

Regarding `Cc1cc(OCC2CCN(c3ccc(C(=O)NC4CC4)cn3)CC2)ccc1F`, the inhibition in assay [1] is 0.67%; in assay [2] it was 1.45%; in assay [3] it was -6.22%.

With `Cc1ccc(NC(=O)c2cccc(CN3CCCN(Cc4cccc(O)c4)CC3)c2)cc1`, the inhibition in assay [1] is -0.49%; in assay [2], 0.65%; in assay [3] it was 0.25%.

For the molecule `COc1ccc(C(=O)N[C@@H](CC(C)C)C(=O)NC2CC[C@@H](C)N(C(=O)Nc3ccc(Cl)cc3)CC2=O)cc1OCCN1CCOCC1` (some centres undefined), the inhibition in assay [1] was 2.44%; in assay [2], 3.66%; in assay [3], 5.16%.

In the case of `COc1ccc(CCNCCCCCCNCCc2ccc(Cl)c(Cl)c2)cc1OC`, the results for the inhibition in assay [1], in assay [2] and in assay [3] were 4.21%, 3.9% and 3.76%, respectively.

For the molecule `COC(=O)CCCCOc1c(OC)cc(Cc2cnc(N)nc2N)cc1OC`, the figures for the inhibition in assay [1], in assay [2] and in assay [3] were 11.2%, 7.13% and 7.7%, respectively.

Consider `O=c1nc2[nH]c3ccccc3n2c(=O)[nH]1`, for which the inhibition in assay [1] is 3.69%; in assay [2] it was 2.18%; in assay [3], 3.41%.

With `CCCC(C)Nc1nc(C)cc(N[C@@H](Cc2ccccc2)C(=O)NCCc2ccccc2)n1` (some centres undefined), the inhibition is 2.61% in assay [1], 3.38% in assay [2] and -0.17% in assay [3].

`COc1cccc(C23NC(=Nc4nc5ccccc5[nH]4)NC2(c2cccc(OC)c2)NC(=Nc2nc4ccccc4[nH]2)N3)c1` (centres undefined): the inhibition in assay [1] came to 6.07%; in assay [2], 4.74%; in assay [3], 3.29%.

On to `COc1ccc(Cc2c(N)nc3nc(N)nc(N)c3c2C)cc1`, for which the inhibition in assay [1] came to 1.48%; in assay [2], 3.73%; in assay [3] it was 3.1%.

With `Cc1c(C)n(C2CCCC2)c2ncnc(OC3CCN(CC(=O)NCC4CC4)CC3)c12`, the inhibition worked out at 7.05% in assay [1], 5.47% in assay [2] and 2.01% in assay [3].

Regarding `CC(C)c1ccc(NC(S)=NN=Cc2ccccn2)cc1`, the inhibition in assay [1] was 63.9%; in assay [2], 88.5%; in assay [3], 86.1%.

In the case of `CCOc1ccc(-c2nc(NC(=O)COc3ccc(OC)cc3)sc2C)cc1`, the inhibition in assay [1] came out at 9.63%; in assay [2] it was 10%; in assay [3] it was 10.1%.

Regarding `CN1c2ccc([N+](=O)[O-])cc2C(C)(C)C12C=Cc1cc(Br)cc([N+](=O)[O-])c1O2` (centres undefined), the values for the inhibition in assay [1], in assay [2] and in assay [3] were 2.03%, -0.39% and -0.71%, respectively.

Turning to `O=C(Nc1cccc(CN2CCN(C(=O)c3cccs3)CC2)c1)c1cccs1`, the values for the inhibition in assay [1], in assay [2] and in assay [3] were 2.53%, 2.59% and 2.26%, respectively.

Turning to `CCNc1cc(C(=O)N[C@@H](Cc2ccccc2)[C@H](O)CNCc2cccc(-c3cncnc3)c2)cc(N2CCCC2=O)c1`, the inhibition is 3.81% in assay [1], 3.48% in assay [2] and 4.42% in assay [3].

As for `CC1CCCCC1N(C)C1CCN(CCCNC(=O)C=Cc2ccc(Cl)cc2Cl)CC1` (centres undefined), the inhibition in assay [1] was -1.12%; in assay [2], -1.99%; in assay [3] it was 1.66%.

As for `Cc1ccc(NC(=O)N2CCC(n3c(-c4ccccc4)nc4cccnc43)CC2)cc1F`, the inhibition in assay [1] stood at 6.53%; in assay [2] it was 7.11%; in assay [3], 5.43%.

Consider `CCn1nc(C(=O)NC2CCOc3ccccc32)c2ccccc2c1=O` (centres undefined), for which the inhibition in assay [1] is -1.12%; in assay [2] it was -0.92%; in assay [3] it was -3.49%.

On to `COc1c(C2CCN(CCCCNC(=O)C=Cc3ccccc3C(F)(F)F)CC2)ccc2c1CCCC2`, for which the inhibition in assay [1] is -0.06%; in assay [2], -0.81%; in assay [3], -0.49%.

Consider `Cc1cc(NC(=O)NCCN2CCC(NS(=O)(=O)c3cccc(Br)c3)C2)c2ccccc2n1` (centres undefined), for which the inhibition stood at 1.93% in assay [1], 0.98% in assay [2] and 0.42% in assay [3].

Regarding `OC1CCCN(Cc2cccc(-c3ccc(-c4nc5ccccc5[nH]4)cc3)c2)C1` (centres undefined), the inhibition is 3.91% in assay [1], 5.45% in assay [2] and -2.43% in assay [3].

Regarding `CCCCNCCOc1ccc(-c2nc(-c3ccccc3)c(-c3ccccc3)[nH]2)cc1`, the inhibition in assay [1] was 1.09%; in assay [2], -0.08%; in assay [3] it was 0.53%.

For the origin of these results see ChEMBL document CHEMBL3433997, “St. Jude Leishmania screening dataset” (2016).
